# Data reported in PubChem BioAssay AID1508600 (Functional Genomics Laboratory (NCATS/FGL), 2020).
# Screen size: about 53,000 sequences; about 3,700 (7%) were called active.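 Rule for the calls: active = gene knockdowns whose robust z-score for IL-1 alpha signal is at least 2 or at most -2, so actives lie on both sides; inactive = the rest.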 Only a selection was taken, and actives are over-represented in it overall.
# Experiment: Components of the Cytosolic LPS Sensing Pathway: Gene Identification via Genome-wide siRNA Screen;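 note: robust z of the log signal after scaling to non-targeting control siRNA wells of the plate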
# Conditions: RAW264.7 macrophages, IL-1a HTRF, actives lie on both sides, screened at 100 nM (by protocol), cells primed 5 h with Pam3CSK4 first
# Outline: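 RAW264.7; siRNA 100 nM final, RNAiMAX, 48h 37 degrees C; Pam3CSK4 5 h; LipidA + TransIT-TKO 24 h; IL-1a HTRF; CellTiter-Glo viability; robust z vs negative-control median.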
row,Sequence,z-score
1,GGAUAAAAUUGCUUUACUGTT against Srek1ip1,2.63 (active)
2,GCUUGGUGUAAUCAUGCGCTT against Prl7d1,0.314 (inactive)
3,GGGUUAUCUAUGCAAAUCCTT against Odc1,0.569 (inactive)
4,GGACAUACAAAUCUUCAUUTT against Mta2,0.886 (inactive)
5,GGCAUAGCCACUAAAAAAATT against Muc2,-0.832 (inactive)
6,GGUUCAAAUGUUGCAUAGUTT against Klrc2,0.597 (inactive)
7,GGAAGAAAACAUUUAGCCCTT against Mmd2,0.504 (inactive)
8,GGUGCAUGCACUGAAGAAGTT against Mpv17,1.39 (inactive)
9,CGAGCUGGAUCUGUUUAGATT against Nsmce1,0.357 (inactive)
10,GGCCUUUGAGAAGAACAUUTT against Copz1,-2.16 (active)
11,CCUUAUGGAUUUAGCAUCATT against Lamb3,0.917 (inactive)
12,CGGAACAUGGAGUUUAAGCTT against Slfnl1,2.3 (active)
13,GGCCAUCCAGAAUUACAUGTT against Vash2,1.08 (inactive)
14,GGAAACCGAAUUCCAAGGGTT against Ddx25,1.78 (inactive)
15,GGUCAUCAGCUUGUAACCATT against Mmadhc,-1.37 (inactive)
16,CCAUCUACCAUAAACUGUATT against Spata6,0.175 (inactive)
17,CCCAGCUAGACAGUCUUUCTT against Il11,2.58 (active)
18,CCAUCUCAUUCCUUACCAGTT against Gm4736,-1.79 (inactive)
19,GGAGCAAGUGAUGAUGACCTT against Pkp1,-0.263 (inactive)
20,GGUCAUUGAGCUGAUGGACTT against Elovl1,4.34 (active)
21,GCAUGACCUCAGGUUUUCUTT against Il20rb,1.57 (inactive)
22,CCUUCUAGAGUACAUCAUATT against Prl7d1,0.298 (inactive)
23,GCAAAACUGAACAAAGUACTT against Xirp2,0.658 (inactive)

row,Sequence,z-score
1,GGACAAAACGUGCAAUAUGTT against Pkdcc,-0.188 (inactive)
2,GAAUCUGGUGAAGUAUUAUTT against Phip,0.518 (inactive)
3,GCUAACACUGCGCUUGGAATT against 1700067K01Rik,-1.39 (inactive)
4,GGACAAGUCAAUUUGUUGGTT against Zfp36l1,0.277 (inactive)
5,GGUCCUUUUUUCAACCAGCTT against Sh3gl1,-0.259 (inactive)
6,AGAGGAAGCUCGAAAACGGTT against Zrsr2,-0.2 (inactive)
7,GGGAGCUGUUAACCUCAUCTT against Mthfr,3.34 (active)
8,GGUGUCCAAUUGCCCUAUCTT against Tnfrsf12a,-1.98 (inactive)
9,GGUUGAAGAUGAAAGAAGATT against Sin3a,0.132 (inactive)
10,GGAAAUUGUCAGGUCCUACTT against Rad50,2.94 (active)
11,GGCACAACAUCAUCUGUCUTT against Psmd9,-2.05 (active)
12,GGACAUCGUGCUCUAUCUCTT against Nrarp,-1.07 (inactive)
13,GGAAGAAAAAGAUGAGAAATT against Hrc,0.394 (inactive)
14,GGUCAUGGUCUGAGAUUCUTT against Txnl4a,-2.34 (active)
15,CCUUCAUGAGUCCUCUUCATT against Gaa,-2.08 (active)
16,GGGAUCAGAACAAGUAUAATT against Klc1,0.257 (inactive)
17,CAAUGACAGCAGAUGACGUTT against Crabp2,0.0834 (inactive)
18,GCAGUGUAAUGUGGCCUACTT against Rorc,0.682 (inactive)
19,GGAUGCACUCAAGAAUUACTT against Ccdc65,2.11 (active)
20,GGUUCUUUCGAGAAUGGACTT against Nod1,-0.145 (inactive)
21,GGCUUCCAAAACAAAUCAATT against Rgn,0.857 (inactive)
22,GGCAUAUUGUUUCAUUUUGTT against Rlbp1,-1.19 (inactive)
23,GGACAAGGCCAAGCUAUAATT against Cntnap2,-1.47 (inactive)

row,Sequence,z-score
1,GCUGUACGUUUGCACAUUCTT against Rc3h1,-2.87 (active)
2,GGACAAGACCAGCAAAUACTT against Six6,-1.58 (inactive)
3,GCAAGUGCGGAAGAAAGGATT against Afap1l2,0.0285 (inactive)
4,GCCCACCGACUUUAUUAACTT against Tfap2d,0.541 (inactive)
5,GGAUAUGAACAAUAGCAUATT against Kcna1,2.2 (active)
6,GGACAAUGCUAAUGAGACCTT against Gcsam,-0.176 (inactive)
7,CCCUGUCUUUCCUAGGCCATT against Mcat,-3.3 (active)
8,GGACUUAUGAGCAAAUAAATT against Rprd1a,0.494 (inactive)
9,GGGUGGUUAGAACAGCCACTT against Prss16,-1.21 (inactive)
10,CCCAGUAAAUAAGAGUACATT against Treml1,-1.33 (inactive)
11,GCUAAGCGAAGAGUUUAACTT against Dlgap3,0.691 (inactive)
12,GCUUCUCUACACCACAGACTT against Olfr796,-0.0426 (inactive)
13,GGAUGAGAAGAAAGAAGAUTT against Srrt,-1.36 (inactive)
14,GGUGGACCUGAAACGUAGCTT against Inhbb,0.878 (inactive)
15,CCAGUUUAUCACAUAACCUTT against Wasl,-0.928 (inactive)
16,CCACUACAAUGUAGCGACGTT against C1qtnf9,-2.24 (active)
17,GGUGAGUUCAUGGUUUCCUTT against Txnl4b,-0.142 (inactive)
18,GGAGCUUUUUAUGUUUUAGTT against Fam177a,1.93 (inactive)
19,GCAUGUAGUAUGGUAACACTT against Akr1b7,-1.78 (inactive)
20,GGUGGAAGGCUUUUUCUACTT against Olfr1104,1.63 (inactive)
21,GGAUCAGAUCUUGUGUGACTT against Trim16,-0.602 (inactive)
22,GGAUGAUCGGCACUAUAACTT against Otulin,1.81 (inactive)
23,GCAAAAUCUAGGGAUAAGATT against Trdv2-2,0.259 (inactive)
